Common to all, as to experiment: DAPPL (digital affinity profiling via proximity ligation, sequencing); 10 mM Tris-HCl pH 7.5, 50 mM NaCl, 1 mM DTT, 4% glycerol, room temperature, 30 min; GST-TFs on glutathione beads, 16-mer random dsDNA library, 0.1% formaldehyde crosslink after washing; high values mean tight binding
Holding throughout (settings): protein: recombinant; tags: N-terminal GST; dsDNA, one strand shown

One assay deals with T1, FLI1 (Homo sapiens, UniProt Q01543 1-452).
T1 sequence: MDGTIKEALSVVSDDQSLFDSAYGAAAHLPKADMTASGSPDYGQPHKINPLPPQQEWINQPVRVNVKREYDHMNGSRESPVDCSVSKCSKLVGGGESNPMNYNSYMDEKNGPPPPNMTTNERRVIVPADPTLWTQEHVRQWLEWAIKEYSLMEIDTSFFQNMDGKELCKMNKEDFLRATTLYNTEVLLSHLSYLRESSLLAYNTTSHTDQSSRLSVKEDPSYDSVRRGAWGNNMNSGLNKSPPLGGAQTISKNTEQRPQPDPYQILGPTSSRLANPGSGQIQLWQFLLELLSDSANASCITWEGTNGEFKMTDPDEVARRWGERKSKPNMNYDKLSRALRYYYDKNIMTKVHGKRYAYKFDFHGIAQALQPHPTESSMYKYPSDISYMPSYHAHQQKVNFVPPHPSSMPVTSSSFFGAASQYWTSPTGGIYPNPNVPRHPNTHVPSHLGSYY
The procedure, abridged:
(§1)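 Sequencing on an Illumina NextSeq500 followed washing, crosslinking with 0.1% formaldehyde, proximity ligation (BsaI/T4 ligase, 1 h, 37 °C) and PCR amplification of pools that had been incubated for 30 min at room temperature with 200 nmole of a random double-stranded 16-mer DNA library in Tris/NaCl/DTT/glycerol buffer. Each pool held DNA-barcoded human transcription factors, expressed in yeast as GST fusions and captured on glutathione beads, plus a tag-only sample. Binding signal is a hexamer's read frequency for a factor divided by its frequency in the tag-only sample.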

The next assay addresses T2, ELK1 (Homo sapiens, UniProt P19419 1-428).
T2 sequence: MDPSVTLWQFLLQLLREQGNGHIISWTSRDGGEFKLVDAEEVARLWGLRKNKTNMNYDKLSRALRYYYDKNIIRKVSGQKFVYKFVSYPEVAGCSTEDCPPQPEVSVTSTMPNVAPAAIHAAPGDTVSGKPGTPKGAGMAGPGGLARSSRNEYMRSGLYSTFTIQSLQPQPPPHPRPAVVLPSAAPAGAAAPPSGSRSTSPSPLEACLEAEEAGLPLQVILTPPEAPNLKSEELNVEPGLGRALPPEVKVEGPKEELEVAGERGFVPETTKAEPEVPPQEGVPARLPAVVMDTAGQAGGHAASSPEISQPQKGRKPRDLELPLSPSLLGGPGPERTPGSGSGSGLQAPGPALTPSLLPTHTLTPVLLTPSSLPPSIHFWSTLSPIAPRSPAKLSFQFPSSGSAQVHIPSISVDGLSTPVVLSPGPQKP
The procedure, abridged:
as §1

A further assay addresses T3, GABPA (Homo sapiens, UniProt Q06546 1-454).
T3 sequence: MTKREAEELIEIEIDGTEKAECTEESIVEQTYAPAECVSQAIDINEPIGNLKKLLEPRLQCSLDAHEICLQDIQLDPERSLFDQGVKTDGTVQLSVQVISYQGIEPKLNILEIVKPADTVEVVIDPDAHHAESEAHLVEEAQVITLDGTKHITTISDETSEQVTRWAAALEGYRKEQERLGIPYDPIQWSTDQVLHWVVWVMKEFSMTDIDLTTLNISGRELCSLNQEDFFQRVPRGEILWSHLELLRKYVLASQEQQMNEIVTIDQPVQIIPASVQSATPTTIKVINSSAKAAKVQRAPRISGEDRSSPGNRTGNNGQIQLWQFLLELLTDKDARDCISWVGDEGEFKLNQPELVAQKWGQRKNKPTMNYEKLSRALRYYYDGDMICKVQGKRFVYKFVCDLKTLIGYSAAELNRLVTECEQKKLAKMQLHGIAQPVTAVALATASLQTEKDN
Summed up: as §1

The target in the next assay is T4, ERG (Homo sapiens, UniProt P11308 1-479).
T4 sequence: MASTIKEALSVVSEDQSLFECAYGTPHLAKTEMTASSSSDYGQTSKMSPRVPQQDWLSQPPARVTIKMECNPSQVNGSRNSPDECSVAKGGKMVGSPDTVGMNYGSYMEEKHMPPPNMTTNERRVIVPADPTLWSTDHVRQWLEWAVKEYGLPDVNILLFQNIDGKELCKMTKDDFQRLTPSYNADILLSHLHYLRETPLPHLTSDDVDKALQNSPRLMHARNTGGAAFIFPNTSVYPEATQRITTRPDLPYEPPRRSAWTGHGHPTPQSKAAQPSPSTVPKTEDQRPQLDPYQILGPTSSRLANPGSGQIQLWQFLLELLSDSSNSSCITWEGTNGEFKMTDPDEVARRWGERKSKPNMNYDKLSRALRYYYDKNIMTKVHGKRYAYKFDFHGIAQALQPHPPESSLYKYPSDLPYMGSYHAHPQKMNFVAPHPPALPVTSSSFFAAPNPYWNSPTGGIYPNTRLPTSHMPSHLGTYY
The procedure, abridged:
as §1

The next assay concerns the target ELF1 (Homo sapiens, UniProt P32519 1-619). The procedure, abridged: as §1
The next assay concerns the target T5, EHF (Homo sapiens, UniProt Q9NZC4 1-300).
T5 sequence: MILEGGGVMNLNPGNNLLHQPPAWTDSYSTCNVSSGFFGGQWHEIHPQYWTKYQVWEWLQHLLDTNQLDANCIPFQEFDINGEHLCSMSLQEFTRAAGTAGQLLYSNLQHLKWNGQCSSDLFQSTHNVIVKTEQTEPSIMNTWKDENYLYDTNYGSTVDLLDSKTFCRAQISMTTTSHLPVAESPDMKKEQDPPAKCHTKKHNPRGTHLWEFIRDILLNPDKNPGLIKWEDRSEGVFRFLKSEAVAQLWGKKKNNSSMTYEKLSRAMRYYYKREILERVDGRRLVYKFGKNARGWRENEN
The procedure, abridged:
as §1

The next assay addresses SPI1 (Homo sapiens, UniProt P17947 1-270). The procedure, abridged:
as §1

Another assay concerns the target SPIB (Homo sapiens, UniProt Q01892 1-262). Summed up:
as §1

The next assay concerns the target T6, ELK3 (Homo sapiens, UniProt P41970 1-407).
T6 sequence: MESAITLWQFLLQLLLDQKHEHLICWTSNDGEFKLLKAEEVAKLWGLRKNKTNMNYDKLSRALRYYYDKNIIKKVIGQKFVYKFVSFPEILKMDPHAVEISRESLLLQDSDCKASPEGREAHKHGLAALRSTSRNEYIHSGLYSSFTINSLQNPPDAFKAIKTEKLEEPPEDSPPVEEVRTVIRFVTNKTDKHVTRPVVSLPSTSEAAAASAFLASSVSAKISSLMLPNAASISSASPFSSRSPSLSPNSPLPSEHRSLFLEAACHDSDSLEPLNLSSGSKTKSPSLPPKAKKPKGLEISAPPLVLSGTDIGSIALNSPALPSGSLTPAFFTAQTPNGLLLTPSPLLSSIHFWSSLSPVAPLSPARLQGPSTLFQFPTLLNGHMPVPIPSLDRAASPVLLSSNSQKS
The procedure, abridged: as §1

Chain of SPIB (Q01892 whole entry): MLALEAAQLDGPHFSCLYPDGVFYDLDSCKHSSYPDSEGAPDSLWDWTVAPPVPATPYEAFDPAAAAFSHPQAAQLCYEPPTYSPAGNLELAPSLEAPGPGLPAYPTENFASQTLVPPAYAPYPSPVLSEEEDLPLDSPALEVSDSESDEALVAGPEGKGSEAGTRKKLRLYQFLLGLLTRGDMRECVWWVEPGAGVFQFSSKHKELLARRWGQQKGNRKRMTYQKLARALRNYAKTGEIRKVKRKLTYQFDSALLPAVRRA
Chain of ELF1 (P32519 whole entry): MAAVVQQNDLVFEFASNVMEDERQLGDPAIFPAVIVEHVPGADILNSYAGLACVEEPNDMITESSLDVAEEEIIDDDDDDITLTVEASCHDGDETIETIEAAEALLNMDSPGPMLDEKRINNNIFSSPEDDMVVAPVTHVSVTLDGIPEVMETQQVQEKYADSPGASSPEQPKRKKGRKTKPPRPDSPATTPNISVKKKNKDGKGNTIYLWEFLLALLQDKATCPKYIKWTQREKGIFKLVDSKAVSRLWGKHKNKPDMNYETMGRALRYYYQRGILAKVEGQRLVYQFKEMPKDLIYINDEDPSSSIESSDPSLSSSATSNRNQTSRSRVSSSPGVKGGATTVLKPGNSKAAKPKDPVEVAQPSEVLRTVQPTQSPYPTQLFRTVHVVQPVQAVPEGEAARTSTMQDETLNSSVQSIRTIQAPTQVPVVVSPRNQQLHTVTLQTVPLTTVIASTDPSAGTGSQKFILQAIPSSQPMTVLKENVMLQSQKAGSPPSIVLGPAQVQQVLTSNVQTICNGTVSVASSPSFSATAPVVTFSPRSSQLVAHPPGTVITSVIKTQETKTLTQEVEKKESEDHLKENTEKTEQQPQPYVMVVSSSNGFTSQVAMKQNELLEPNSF

TATTAA: the binding signal is 1.17 fold enrichment (6-mer frequency, TF over GST control) with FLI1; 1.13 fold enrichment (6-mer frequency, TF over GST control) with ELK1; 1.16 fold enrichment (6-mer frequency, TF over GST control) in the assay with GABPA; 1.12 fold enrichment (6-mer frequency, TF over GST control) with ERG; 1.22 fold enrichment (6-mer frequency, TF over GST control) in the assay with ELF1; 1.09 fold enrichment (6-mer frequency, TF over GST control) in the assay with EHF. In addition, the binding signal with SPI1 is 1.06 fold enrichment (6-mer frequency, TF over GST control); with SPIB, 1.23 fold enrichment (6-mer frequency, TF over GST control); with ELK3, 1.2 fold enrichment (6-mer frequency, TF over GST control).

ATTCTG: the binding signal is 1.35 fold enrichment (6-mer frequency, TF over GST control) in the assay with FLI1; 1.23 fold enrichment (6-mer frequency, TF over GST control) in the assay with ELK1; 1.33 fold enrichment (6-mer frequency, TF over GST control) in the assay with GABPA; 1.21 fold enrichment (6-mer frequency, TF over GST control) with ERG; 1.26 fold enrichment (6-mer frequency, TF over GST control) with ELF1; 1.34 fold enrichment (6-mer frequency, TF over GST control) with EHF. Moreover, the binding signal is 1.27 fold enrichment (6-mer frequency, TF over GST control) with SPI1; 1.15 fold enrichment (6-mer frequency, TF over GST control) with SPIB; 1.37 fold enrichment (6-mer frequency, TF over GST control) with ELK3.

Take TGCGAT: the binding signal with FLI1 was 1.12 fold enrichment (6-mer frequency, TF over GST control); with ELK1 it was 1.12 fold enrichment (6-mer frequency, TF over GST control); with GABPA it was 1.28 fold enrichment (6-mer frequency, TF over GST control); in the assay with ERG, 1.18 fold enrichment (6-mer frequency, TF over GST control); in the assay with ELF1, 1.16 fold enrichment (6-mer frequency, TF over GST control); with EHF it was 1.19 fold enrichment (6-mer frequency, TF over GST control). Also, the binding signal with SPI1 is 1.2 fold enrichment (6-mer frequency, TF over GST control); with SPIB it was 1.08 fold enrichment (6-mer frequency, TF over GST control); with ELK3, 1.31 fold enrichment (6-mer frequency, TF over GST control).

In the case of TCTCTC, the binding signal is 1.37 fold enrichment (6-mer frequency, TF over GST control) with FLI1; 1.27 fold enrichment (6-mer frequency, TF over GST control) in the assay with ELK1; 1.36 fold enrichment (6-mer frequency, TF over GST control) with GABPA; 1.22 fold enrichment (6-mer frequency, TF over GST control) in the assay with ERG; 1.35 fold enrichment (6-mer frequency, TF over GST control) with ELF1; 1.36 fold enrichment (6-mer frequency, TF over GST control) in the assay with EHF. For the same sequence, the binding signal with SPI1 is 1.39 fold enrichment (6-mer frequency, TF over GST control); with SPIB, 1.31 fold enrichment (6-mer frequency, TF over GST control); with ELK3 it was 1.36 fold enrichment (6-mer frequency, TF over GST control).

In the case of TACGAA, the binding signal is 1.15 fold enrichment (6-mer frequency, TF over GST control) in the assay with FLI1; 1.23 fold enrichment (6-mer frequency, TF over GST control) with ELK1; 1.3 fold enrichment (6-mer frequency, TF over GST control) with GABPA; 1.23 fold enrichment (6-mer frequency, TF over GST control) in the assay with ERG; 1.28 fold enrichment (6-mer frequency, TF over GST control) with ELF1; 1.22 fold enrichment (6-mer frequency, TF over GST control) in the assay with EHF. Also, the binding signal with SPI1 was 1.15 fold enrichment (6-mer frequency, TF over GST control); in the assay with SPIB it was 1.19 fold enrichment (6-mer frequency, TF over GST control); in the assay with ELK3, 1.25 fold enrichment (6-mer frequency, TF over GST control).

TAAAAA: the binding signal with FLI1 was 1.27 fold enrichment (6-mer frequency, TF over GST control); with ELK1, 1.13 fold enrichment (6-mer frequency, TF over GST control); in the assay with GABPA it was 1.36 fold enrichment (6-mer frequency, TF over GST control); with ERG, 1.26 fold enrichment (6-mer frequency, TF over GST control); with ELF1, 1.26 fold enrichment (6-mer frequency, TF over GST control); with EHF it was 1.29 fold enrichment (6-mer frequency, TF over GST control). For the same sequence, the binding signal with SPI1 is 1.53 fold enrichment (6-mer frequency, TF over GST control); with SPIB, 1.35 fold enrichment (6-mer frequency, TF over GST control); with ELK3, 1.32 fold enrichment (6-mer frequency, TF over GST control).

Turning to TTTATC, the binding signal in the assay with FLI1 is 1.25 fold enrichment (6-mer frequency, TF over GST control); in the assay with ELK1, 1.27 fold enrichment (6-mer frequency, TF over GST control); with GABPA it was 1.25 fold enrichment (6-mer frequency, TF over GST control); in the assay with ERG, 1.22 fold enrichment (6-mer frequency, TF over GST control); with ELF1 it was 1.21 fold enrichment (6-mer frequency, TF over GST control); in the assay with EHF, 1.36 fold enrichment (6-mer frequency, TF over GST control). Besides, the binding signal with SPI1 was 1.26 fold enrichment (6-mer frequency, TF over GST control); in the assay with SPIB, 1.28 fold enrichment (6-mer frequency, TF over GST control); with ELK3 it was 1.37 fold enrichment (6-mer frequency, TF over GST control).

(Values after article PMC7862700, “An all-to-all approach to the identification of sequence-specific readers for epigenetic DNA modifications on cytosine”.)
